# Test system: HFF
# Assay: cell viability relative to DMSO control; higher = less cytotoxic
# Settings: 1 µM; 72 h
# Method: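 Single-dose cytotoxicity screen of the MMV Pandemic Response Box at 1 uM on human foreskin fibroblasts (HFF), 72 h at 37 C. Viability measured by MTT (OD 550 nm) and normalised to the DMSO control (% survival).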
row,Compound,cell viability
1,O=C(/C(=C/c1ccc(Cl)cc1Cl)n1ccnc1)c1ccc(Cl)cc1,74.8%
2,CCCCCCCc1[nH]c2ccccc2c(=O)c1O,62%
3,c1cnc(NCc2ccc(CNc3ncccn3)cc2)nc1,67.2%
4,Nc1nc2c(ncn2COC(CO)CO)c(=O)[nH]1,68.6%
5,C=C(C)n1c(=O)n(Cc2ccccc2C)c2ccccc21,63%
6,C[C@H](Cn1cnc2c(N)ncnc21)OCP(=O)(O)O,58.1%
7,O=S(=O)(NCB(O)O)c1cc2c(Cl)ccc(Cl)c2s1,68%
8,CCc1cc(CCC(=O)Nc2ccccc2O)c(O)nc1C,71.2%
9,NC(=O)[C@@H]1CC[C@@H]2CN1C(=O)N2OS(=O)(=O)O,69.1%
10,N=C(N)NCCCCC(=O)Nc1cc(C(F)(F)F)cc(NC(=O)c2cc(C(=O)Nc3cc(C(F)(F)F)cc(NC(=O)CCCCNC(=N)N)c3O[C@@H]3CCNC3)ncn2)c1O[C@@H]1CCNC1,57.6%
11,CCOC(=O)/C=C/[C@H](C[C@@H]1CCNC1=O)NC(=O)[C@H](CC)n1cccc(NC(=O)c2cc(C)on2)c1=O,68.3%
12,NC(=O)c1cnccn1,68.1%
13,O=C(O)c1ccc(-n2nc(-c3ccccc3O)nc2-c2ccccc2O)cc1,76.7%
14,N#C/C(=C1/SC[C@H](c2ccc(Cl)cc2Cl)S1)n1ccnc1,74.7%
15,Cc1[nH]c2ccccc2c1CC(=O)N[C@@H](Cc1ccccc1)C(=O)N(C)c1ccccc1,69.6%
16,CN(C)CCNC(=O)c1cccc2cccnc12,61.2%
17,O=C1NC(=O)C(Br)=C1Br,63.1%
18,CC(C)c1cc2c(cc1S(=O)(=O)O)[C@@]1(C)CCC[C@@](C)(C(=O)O)[C@@H]1CC2,64.8%
19,FC(F)(F)Oc1ccc(Nc2ccc3cccc(Cl)c3n2)cc1,56.3%
20,CCc1nc(N)nc(N)c1C#CC(C)c1cc(OC)cc(-c2ccncc2)c1 (stereo not given),79.3%

row,Compound,cell viability
1,C=C(C)[C@@H]1CC[C@]2(C(=O)O)CC[C@]3(C)[C@H](CC[C@@H]4[C@@]5(C)CC[C@H](O)C(C)(C)[C@@H]5CC[C@]43C)[C@@H]12,69.3%
2,COc1ccc(COc2cc3oc(=O)c4cc(C(C)O)ccc4c3cc2OC)cc1 (stereo not given),57.3%
3,Oc1cc(-c2cccc3ccccc23)[nH]n1,66.8%
4,CN(Cc1ccc(C(C)(C)C)cc1)Cc1cccc2ccccc12,62.8%
5,Oc1ccc2[nH]c(-c3ccccc3)nc2c1,69.2%
6,CCCCC(CC)CNC(=N)NC(=N)NCCCCCCNC(=N)NC(=N)NCC(CC)CCCC (stereo not given),63.4%
7,O=[N+]([O-])c1ccc2c(CCc3c[nH]c4ccccc34)c[nH]c2c1,61.9%
8,CCOc1ccc(/C=N/NC(=O)C2CC2c2ccc(C(C)(C)C)cc2)cc1OCC (stereo not given),57.3%
9,O=S(=O)(Nc1ccc(-n2cccc2)cc1)c1ccc(Cl)c(Cl)c1,64.5%
10,O=C(c1nc2c(C(F)(F)F)cc(C3CC3)cn2c1Cl)N1CCN([C@H]2CC[C@H](O)CC2)C(=O)C1,61.7%
11,CCN(CC)S(=O)(=O)c1ccc(Cl)c(C(=O)Nc2sc3c(c2C#N)CCCC3)c1,60.2%
12,Nc1nc(=O)c(Br)c(-c2ccccc2)[nH]1,64.9%
13,OC(Cn1cncn1)(Cn1cncn1)c1ccc(F)cc1F,66.7%
14,Nc1nnc(-c2ccc(Cl)cc2)s1,62.7%
15,O=S(=O)(Nc1cccc2cccnc12)c1ccccc1,64.1%
16,CCCCc1ccc(-c2cc(C(=O)O)cc(-c3ccc(Cl)cc3)n2)cc1,68.9%
17,CC1CN(c2ncnc3c2c(-c2ccccc2)cn3-c2ccc(F)cc2)CC(C)O1 (stereo not given),75.3%
18,O=C(Nc1[nH]c(=O)ncc1F)c1ccccc1,64.8%
19,CC1(C)Cc2c(C#N)c(SCCc3ccccc3)nc(N3CCOCC3)c2CO1,81.4%
20,FC(F)(F)c1cc(C(F)(F)F)c2ccc3nc(-c4nnco4)cn3c2n1,67.3%

# Reference: the supplement of paper PMC10941209
